Results filed as inconclusive are left out. Calls of active or inactive are those of the source. Rule for the calls: active = hit-call score of the fitted dose curve at least 0.9, where 1 is the maximum; inconclusive = response in the unintended direction; inactive = score below 0.9.
The molecules below were run against sheep Cyclooxygenase-1 (Cox1), PTGS1 (gene 443551) (UniProt P05979) (assay: NVS_ENZ_oCOX1: NovaScreen (NVS) Enzymatic Assay for sheep Cyclooxygenase-1 (Cox1) (AID 2283239);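 note: actives reduce cyclooxygenase activity so potencies are for inhibitors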).
Chain of sheep Cyclooxygenase-1 (Cox1), PTGS1 (gene 443551) (P05979 whole entry, looked up): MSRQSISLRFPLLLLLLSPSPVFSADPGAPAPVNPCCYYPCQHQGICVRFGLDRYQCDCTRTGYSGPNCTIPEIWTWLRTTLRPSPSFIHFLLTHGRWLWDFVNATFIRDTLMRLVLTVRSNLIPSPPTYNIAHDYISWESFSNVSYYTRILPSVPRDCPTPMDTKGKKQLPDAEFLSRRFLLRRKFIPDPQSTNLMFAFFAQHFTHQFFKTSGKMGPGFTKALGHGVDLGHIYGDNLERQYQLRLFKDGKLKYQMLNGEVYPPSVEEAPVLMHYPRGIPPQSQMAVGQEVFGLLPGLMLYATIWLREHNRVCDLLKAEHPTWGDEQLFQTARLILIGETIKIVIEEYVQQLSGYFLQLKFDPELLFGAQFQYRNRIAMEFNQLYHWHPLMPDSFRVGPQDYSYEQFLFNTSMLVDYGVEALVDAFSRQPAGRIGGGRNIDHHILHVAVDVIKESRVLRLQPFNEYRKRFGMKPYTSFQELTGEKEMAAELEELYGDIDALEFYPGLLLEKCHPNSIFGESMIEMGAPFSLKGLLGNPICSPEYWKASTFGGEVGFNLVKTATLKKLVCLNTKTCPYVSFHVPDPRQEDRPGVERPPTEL
Description: NVS_ENZ_oCOX1 is a biochemical, single-readout assay that uses extracted gene-proteins from Ovine seminal vesicles in a tissue-based cell-free assay. Measurements were taken 0.66 hour after chemical dosing in a 96-well plate.NVS_ENZ_oCOX1 is one of one assay component(s) measured or calculated from the NVS_ENZ_oCOX1 assay. It is designed to make measurements of enzyme activity, a form of enzyme reporter, as detected with absorbance signals by Colorimetric technology.Data from the assay component NVS_ENZ_oCOX1 was analyzed into 1 assay endpoint. This assay endpoint, NVS_ENZ_oCOX1, was analyzed in the positive analysis fitting direction relative to DMSO as the negative control and baseline of activity. Using a type of enzyme reporter, loss-of-signal activity can be used to understand changes in the enzymatic activity as they relate to the gene PTGS1. Furthermore, this assay endpoint can be referred to as a primary readout, because this assay has produced multiple assay endpoints where this one serves a enzymatic activity function. To generalize the intended target to other relatable targets, this assay endpoint is annotated to the oxidoreductase intended target family, where the subfamily is cyclooxygenase.
Binding assays used specific radioligands (tritiated, iodinated) with non-radioactive competitive displacement ligands in agonist or antagonist protocols (as indicated) and various reference compounds and inhibitors to titrate specific binding to receptors and transporters. Most enzyme assays (CYPs, kinases, phosphatases, proteases, HDACs) used recombinant protein and specific substrates (fluorescence mostly, some colorimetric and radioactive) and inhibitors, followed by a biochemical separation of substrate and product. All assays for the biochemical HTS were initially run in duplicate at a single concentration (10 uM for CYP450 assays and 25 uM for all others). […] Each assay was run with positive and negative controls, and concurrent controls on every plate. The follow-up (secondary) screen tested active chemical-pairs in concentration series, as well as a few additional assays not tested in the primary screen, some selected negative inactives, and several cases re-run in the concentration series for confirmatory purposes.

For COc1ccccc1NC(=O)CC(C)=O, which AC50 is on record?
The AC50 was 14.6 µM (active).

How did the AC50 turn out when C=CCOCC(O)CO (stereo unspecified) was run?
The AC50 was 25 µM (active).

How did the outcome turn out when Cc1cc(N)n(-c2ccccc2)n1 was run?
Its outcome is “inactive”.

With CC(=O)CCC=C(C)CCC=C(C)C as the molecule, how does the AC50 read?
Its AC50 is 43.3 µM (active).

How did the AC50 turn out when O=C1OC2(c3ccc(O)cc3Oc3cc(O)ccc32)c2ccccc21 was run?
Its AC50 is 18.2 µM (active).

For CC(O)COCC(C)O (stereo unspecified), which outcome is on record?
Its outcome is “inactive”.

Cc1ccc(C(C)(C)O)cc1 was tested. Which outcome did it give?
Its outcome is “inactive”.

With c1ccc(Sc2ccccc2)cc1 as the molecule, how does the outcome read?
The outcome was “inactive”.

CC(C)(O)CCc1ccccc1 was tested. Which outcome did it give?
The outcome was “inactive”.

For CC(=O)c1ccc(C)cc1, which outcome is on record?
The outcome was “inactive”.

For CCCCCCCCCCCCS, which AC50 is on record?
The AC50 was 25 µM (active).

— PubChem BioAssay (EPA / NIEHS)
